Source: PubChem BioAssay (Tox21)
Records with an inconclusive call do not appear. Where a structure was tested more than once in an assay, its records may differ in their call. Activity calls are given as the source filed them. Calls follow the shape of the full dose curve.

Test: qHTS assay to identify small molecule agonists of the progesterone receptor (PR) signaling pathway - cell viability counter screen (AID 1346799); also: nearly all actives have a fitted effect of over 45% in size
Conditions: PR-UAS-bla HEK293T viability, CellTiter-Glo luminescence, 16 h; series mostly up to 92.4 µM; activity change, negative = cytotoxicity: at the top concentration
From the text: National Center for Advancing Translational Sciences [NCATS]
NIH Chemical Genomics Center [NCGC]
U.S. Environmental Protection Agency [EPA]
National Institutes of Environmental Health Sciences [NIEHS]
National Toxicology Program [NTP]
U.S. Food and Drug Administration [FDA]
Progesterone receptor (PR), a nuclear hormone receptor, plays an important role in development, metabolic homeostasis and reproduction. It is activated by the steroid hormone progesterone. Endocrine disrupting chemicals (EDCs) and their interactions with steroid hormone receptors like PR causes disruption of normal endocrine function. To identify the compounds that stimulate PR signaling, a PR-UAS-bla GripTite cell line i.e. PR-UAS-bla HEK293T (Invitrogen, Carlsbad, CA, USA) containing a beta-lactamase reporter gene under the control of an UAS response element was used to screen Tox21 10K compound library. The cytotoxicity of the Tox21 compound library against the PR-bla cell line was tested in parallel by measuring the cell viability using CellTiter-Glo assay in the same wells.
Tox21 Assay Protocol Summary:
PR-UAS-bla HEK293T cells were dispensed at 3,000 cells/5 uL of assay medium containing 2% charcoal stripped FBS per well into black wall/clear-bottom 1536-well plates using a Multidrop Combi (ThermoFisher Scientific, Waltham, MA) dispenser. After the assay plates were incubated at a 37C and 5% CO2 for 6 hr, 23 nL of compounds dissolved in DMSO, positive controls or DMSO only was transferred to the assay plate by a Pintool station (Kalypsys, San Diego, CA). The plates were incubated at 37C and 5% CO2 for 16 hr. Then 1 uL of LiveBLAzer B/G FRET substrate was added using a Flying Reagent Dispenser (FRD, Aurora Discovery, San Diego, CA), the plates were incubated at room temperature for 2 hours, and fluorescence intensity was measured by an Envision plate reader (PerkinElmer, Shelton, CT). For cell viability readout that measures cytotoxicity, 4 uL/well of CellTiter-Glo reagent was added into the assay plates using a FRD. After 30 min incubation at room temperature, the luminescence intensity in the plates was measured using a ViewLux (PerkinElmer) plate reader.
% is scaled to controls: 0 for no effect and ±100 for the full control effect; potency is read from the fitted curve at half-maximal effect.

Compound	activity change, negative = cytotoxicity	Potency
O=C(N[C@@H]1N=C(c2ccccc2F)c2cccc3c2N(CC3)C1=O)c1cc2ccccc2[nH]1	3.43% [at 42.5 µM] (inactive)	
CCC[CH2][Sn]([CH2]CCC)([O]C(C)=O)[O]C(C)=O		0.978 µM (active)
CSC(=O)c1c(C(F)F)nc(C(F)(F)F)c(C(=O)SC)c1CC(C)C	9.86% (inactive)	
CN	-0.297% (inactive)	
Nc1ccc(Cl)cc1C(=O)c1ccccc1F	0.934% [at 42.5 µM] (inactive)	
COc1cnc(OC)n2nc(NS(=O)(=O)c3c(OCC(F)F)cccc3C(F)(F)F)nc12	-10.4% (inactive)	
CC(=O)C(Cl)C(=O)N(C)C (stereo not given)	-8.11% (inactive)	
Nc1ccccc1-c1ccccc1		30.5 µM (active)
CC(Cc1ccc(OCC(=O)O)cc1)NCC(O)c1csc(C(F)(F)F)n1 (stereo not given)	-6.87% (inactive)	
CNC(=O)/C=C(\C)OP(=O)(OC)OC	1.16% (inactive)	
O=NN(CCO)CCO	4.66% (inactive)	
CC(=O)[O-].CC(=O)[O-].CC(=O)[O-].[Sb+3]	7.1% [at 3.27 µM] (inactive)	
C=CC(=C)C	-2.37% (inactive)	
[O-][Cl+3]([O-])([O-])O	-3.65% (inactive)	
N#Cc1sc2c(=O)c3ccccc3c(=O)c=2sc1C#N		30.6 µM (active)
Cc1ccn2nc(S(=O)(=O)Nc3c(F)cccc3F)nc2n1	11.8% (inactive)	
C#CC1(O)CCCCC1	3.2% (inactive)	
Nc1nc(N)nc(Cl)n1	-26.5% (inactive)	
C=C(C)C(=O)[O][Sn]([CH2]CCC)([CH2]CCC)[CH2]CCC		2.17 µM (active)
O=[N+]([O-])c1ccc(CCl)cc1	-5.66% (inactive)	

Compound	activity change, negative = cytotoxicity	Potency
CCc1cccc(C)c1N(C(=O)CCl)[C@@H](C)COC	41.1% (inactive)	
CNC(C)(C)Cc1ccccc1	-18.5% [at 42.5 µM] (inactive)	
CCOC(=O)Cc1ccccc1	-3.25% (inactive)	
c1ccc(N=NNc2ccccc2)cc1		inactive
CCCCN(CCCC)C(=S)S	-2.77% (inactive)	
CC(Cc1ccccc1)N(C)Cc1ccco1 (stereo not given)	-1.9% [at 42.5 µM] (inactive)	
Cc1cnc2c(C(=O)O)c(Cl)ccc2c1	4.03% (inactive)	
[F][Sn]([c]1ccccc1)([c]1ccccc1)[c]1ccccc1		1.54 µM (active)
Cc1cc2c3c(c1)C(c1ccccc1)=N[C@@H](NC(=O)c1ccncc1)C(=O)N3CC2	2.83% (inactive)	
CCN(CC)C(=O)N[C@@H]1C=C2c3cccc4[nH]cc(c34)C[C@@H]2N(C)C1	13.8% [at 42.5 µM] (inactive)	
CSC(C)(C)/C=N/O	11.4% (inactive)	
Cc1ccccc1OP(=O)(Oc1ccccc1C)Oc1ccccc1C	3.48% (inactive)	
CCC[CH2][Sn]([CH2]CCC)([CH2]CCC)[O][Sn]([CH2]CCC)([CH2]CCC)[CH2]CCC		1.89 µM (active)
CCN(CC)C(=S)S		17.1 µM (active) and inactive
BrCCCBr	16.2% (inactive)	
O=C(N[C@H]1N=C(c2ccccc2F)c2cccc3c2N(CC3)C1=O)c1cc2ccccc2[nH]1	7.62% [at 42.5 µM] (inactive)	
COc1ccc2c(c1OC)C(=O)O[C@@H]2[C@H]1c2cc3c(cc2CCN1C)OCO3	-8.89% (inactive)	
CCN(CC)Cc1nccn1-c1ccc([N+](=O)[O-])cc1C(=O)c1ccccc1Cl	-9.2% [at 42.5 µM] (inactive)	
CN1C(=O)[C@@H](NC(=O)c2cc3ccccc3[nH]2)N=C(c2ccccc2)c2ccccc21	18.6% [at 42.5 µM] (inactive)	
CCCN	-0.369% (inactive)	
